Data published in PubChem BioAssay.
Active and inactive are the calls of the source.

Experiments:
[1] = anti-His antibody binders, primary screen, artefact control for SMM control protein annotation, biochemical, small-molecule microarray, 635 nm fluorescence (AID 1128); conditions: anti-His Alexa647 antibody binding, higher = more signal;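 also: score merges feature fluorescence with signal-to-noise for each printed compound spot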
[2] = test system: Human papillomavirus type 1a E7 protein (residues 1-88); experiment: HPV1a E7 small-molecule binders, primary screen, biochemical, small-molecule microarray, residues 1-88, 635 nm (AID 1129); conditions: small-molecule microarray binding, fluorescence 635 nm; higher = more signal
[3] = target: Focal adhesion kinase 1 (Homo sapiens) (UniProt Q05397); experiment: small-molecule microarray binders of FAK, primary screen, biochemical, 635/667 nm fluorescence, BSA, DTT (AID 1130); conditions: PTK2 binding, 635 nm fluorescence, higher = more signal;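 also: composite of spot emission at 667 nm and signal to noise over triplicate slides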
Sequence of Focal adhesion kinase 1 (Homo sapiens) (Q05397 whole entry, looked up): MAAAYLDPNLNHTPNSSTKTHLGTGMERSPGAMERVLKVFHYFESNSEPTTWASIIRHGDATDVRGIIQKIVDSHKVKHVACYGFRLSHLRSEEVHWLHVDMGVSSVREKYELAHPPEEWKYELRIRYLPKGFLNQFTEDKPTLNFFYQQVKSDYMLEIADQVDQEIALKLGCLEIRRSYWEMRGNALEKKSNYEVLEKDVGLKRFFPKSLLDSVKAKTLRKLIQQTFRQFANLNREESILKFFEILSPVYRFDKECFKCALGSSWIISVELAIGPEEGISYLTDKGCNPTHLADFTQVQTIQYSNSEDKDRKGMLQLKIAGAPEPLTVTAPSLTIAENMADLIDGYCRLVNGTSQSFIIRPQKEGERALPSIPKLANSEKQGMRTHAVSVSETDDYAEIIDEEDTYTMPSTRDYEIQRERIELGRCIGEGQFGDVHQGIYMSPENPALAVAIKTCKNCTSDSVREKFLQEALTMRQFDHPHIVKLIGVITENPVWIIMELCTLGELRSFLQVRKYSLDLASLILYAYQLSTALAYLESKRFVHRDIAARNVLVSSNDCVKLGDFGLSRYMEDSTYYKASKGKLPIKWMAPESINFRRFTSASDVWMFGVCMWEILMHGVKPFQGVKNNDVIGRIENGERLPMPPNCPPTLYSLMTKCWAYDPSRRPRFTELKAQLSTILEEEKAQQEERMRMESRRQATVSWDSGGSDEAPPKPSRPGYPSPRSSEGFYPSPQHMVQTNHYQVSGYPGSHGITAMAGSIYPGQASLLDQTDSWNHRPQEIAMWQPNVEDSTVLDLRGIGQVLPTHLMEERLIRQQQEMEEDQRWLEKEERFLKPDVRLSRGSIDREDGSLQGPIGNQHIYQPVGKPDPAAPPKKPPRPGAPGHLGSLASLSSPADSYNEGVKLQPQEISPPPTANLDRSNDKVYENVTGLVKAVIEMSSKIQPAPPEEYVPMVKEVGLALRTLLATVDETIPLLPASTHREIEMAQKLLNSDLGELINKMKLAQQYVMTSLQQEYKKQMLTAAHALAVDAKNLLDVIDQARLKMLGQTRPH

[4] = test system: Fibrinogen (Alexa647-labelled); experiment: fibrinogen binders on compound microarrays, profiling panel, artefact control for SMM control-protein annotation, biochemical, small-molecule microarray, 635/667 nm fluorescence (AID 1131); conditions: fibrinogen-A647 binding fluorescence, higher = more signal;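 also: z-score merges 667 nm fluorescence with per-spot signal-to-noise over triplicate slides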
[5] = target: Follistatin (Homo sapiens) (UniProt P19883); experiment: follistatin binders on small-molecule microarrays, primary screen, biochemical, small-molecule microarray, 635/667 nm fluorescence (AID 1132); conditions: FST binding, 635 nm fluorescence, higher = more signal
Sequence of Follistatin (Homo sapiens) (P19883 whole entry, looked up): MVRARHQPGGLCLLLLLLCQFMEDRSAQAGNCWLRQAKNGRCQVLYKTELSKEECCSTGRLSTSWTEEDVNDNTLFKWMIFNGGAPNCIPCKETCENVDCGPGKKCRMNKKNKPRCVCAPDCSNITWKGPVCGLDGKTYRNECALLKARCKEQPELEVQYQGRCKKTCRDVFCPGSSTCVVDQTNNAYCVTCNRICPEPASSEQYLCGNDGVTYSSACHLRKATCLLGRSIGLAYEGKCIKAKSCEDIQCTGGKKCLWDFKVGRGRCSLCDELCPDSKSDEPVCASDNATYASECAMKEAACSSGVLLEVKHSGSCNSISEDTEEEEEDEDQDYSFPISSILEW

[6] = target: Fibroblast growth factor 2 (Homo sapiens) (UniProt P09038); experiment: FGF2 binders on small-molecule microarrays, primary screen, biochemical, small-molecule microarray, 635/667 nm fluorescence (AID 1133); conditions: small-molecule microarray binding, FGF2, fluorescence 635/667; higher = more signal
Sequence of Fibroblast growth factor 2 (Homo sapiens) (P09038 whole entry, looked up): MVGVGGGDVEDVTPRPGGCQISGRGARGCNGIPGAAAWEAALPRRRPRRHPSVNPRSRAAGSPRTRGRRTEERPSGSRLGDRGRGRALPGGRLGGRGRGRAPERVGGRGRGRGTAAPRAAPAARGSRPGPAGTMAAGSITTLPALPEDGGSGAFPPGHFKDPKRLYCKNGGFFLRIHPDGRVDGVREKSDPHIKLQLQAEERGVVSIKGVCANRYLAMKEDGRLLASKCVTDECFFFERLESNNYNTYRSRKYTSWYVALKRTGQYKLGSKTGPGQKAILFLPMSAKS

[7] = mitochondrial membrane potential change in A549 cells, profiling panel, cell-based, JC-1 fluorescence, basal, 24 h, 100 nL (AID 1138); conditions: higher = more signal;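 also: A549 lung adenocarcinoma cells under basal conditions with no added stimulus; test concentration not given here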
Lefty1 = Lefty1 binders on small-molecule microarrays, primary screen, biochemical, small-molecule microarray, 635/667 nm fluorescence (AID 1139); conditions: small-molecule microarray binding, fluorescence 635/667; higher = more signal
[8] = test system: wheat germ agglutinin (Triticum aestivum), Alexa647-labelled; experiment: wheat germ agglutinin binders on compound microarrays, profiling panel, artefact control for SMM control-protein annotation, biochemical, small-molecule microarray, 635/667 nm fluorescence (AID 1140); conditions: WGA-A647 binding, 635 nm fluorescence, higher = more signal;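 also: score merges 667 nm feature emission with signal to noise over triplicate slides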
[9] = target: Luciferin 4-monooxygenase (Photinus pyralis) (UniProt P08659); experiment: firefly luciferase enzyme inhibitors, primary screen, biochemical, luminescence, purified enzyme, 2006 set (AID 1141); conditions: SteadyGlo luminescence, 30 min, higher = more signal, called active from +8 up or from −8 down;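 also: cell-free assay with purified firefly luciferase at 100 ng per well in PBS; test concentration not given here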
Sequence of Luciferin 4-monooxygenase (Photinus pyralis) (P08659 whole entry, looked up): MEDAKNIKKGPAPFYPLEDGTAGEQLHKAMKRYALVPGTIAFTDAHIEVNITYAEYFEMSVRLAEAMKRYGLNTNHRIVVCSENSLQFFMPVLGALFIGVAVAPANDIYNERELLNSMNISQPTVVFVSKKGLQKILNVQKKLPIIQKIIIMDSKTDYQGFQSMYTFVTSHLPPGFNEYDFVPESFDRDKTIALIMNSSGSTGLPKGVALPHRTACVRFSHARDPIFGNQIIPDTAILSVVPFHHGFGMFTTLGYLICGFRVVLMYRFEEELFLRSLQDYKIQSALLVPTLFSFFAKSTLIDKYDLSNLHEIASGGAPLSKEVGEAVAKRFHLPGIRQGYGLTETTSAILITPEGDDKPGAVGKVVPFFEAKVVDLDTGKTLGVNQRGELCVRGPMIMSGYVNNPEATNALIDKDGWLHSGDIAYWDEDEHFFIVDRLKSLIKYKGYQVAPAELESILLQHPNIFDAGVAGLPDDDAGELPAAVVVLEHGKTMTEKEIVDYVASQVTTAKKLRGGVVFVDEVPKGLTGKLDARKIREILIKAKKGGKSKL

Row | Structure (SMILES) | composite z-score [1] | composite z-score [2] | composite z-score [3] | composite z-score [4] | composite z-score [5] | composite z-score [6] | z-score [7] | composite z-score (Lefty1) | composite z-score [8] | z-score [9]
1 | COC(=O)[C@@]1(Cc2ccc(F)cc2)[C@H]2c3cc(C(=O)N(C)C)n(Cc4ccc(Cl)c(C(F)(F)F)c4)c3C[C@H]2CN1C(=O)c1ccccc1 | 2.56 | 1.22 | 1.14 | 1.01 | 0.909 | -0.542 | 1.98 | -0.764 | 1.4 | 1.04 (inactive)
2 | C=C(/C(=C/C[C@H](OC(C)=O)c1ccc(CO)o1)c1cc(C(=O)OC)ccc1OC)C(C)C | -0.978 | -0.184 | -0.0384 | -1.25 | 0.467 | 0.539 | -0.483 | 0.864 | -1.24 | -1.33 (inactive)
3 | O=C(NC1CC1)[C@@H]1c2ccccc2C(=O)N(Cc2ccccc2Cl)[C@H]1c1ccc(CO)cc1 | 3.06 | 0.981 | 1.06 | 0.57 | 1.33 | 1.32 | 3.13 | 0.233 | 0.447 | -1.44 (inactive)
4 | O=C1[C@@]23C=C(Br)[C@H](C[C@@H]2CCOC3)[C@@]12CO2 | 0.477 | 0.235 | -0.176 | 0.332 | 0.327 | 0.469 | 1.23 | 0.406 | 0.128 | -0.54 (inactive)
5 | C[N+](C)(C)CCCCCCNC(=O)[C@@H]1C[C@@H]2C(=O)N[C@@H](Cc3ccccc3)C(=O)N2[C@@H]1c1cccc(OCCO)c1 | 2.18 | 0.432 | 0.214 | 0.608 | 1.34 | 1.45 | 0.435 | 1 | 0.659 | -0.205 (inactive)
6 | C=C(COC)/C(=C/C[C@@H](OC(C)=O)c1ccc(OCCO)cc1)c1cnc2ccccc2c1 | 0.616 | 0.328 | -0.514 | 0.869 | 1.41 | 1.55 | 0.379 | 1.29 | 0.857 | -0.846 (inactive)
7 | C=CCN1C(=O)[C@@]2(Cc3ccccc31)N=C(c1ccc(OCCCO)cc1)O[C@H]2c1ccccc1 | 2.49 | 1.19 | 1.02 | 0.039 | 1.35 | 0.988 | 1.1 | 0.368 | 0.495 | -2.65 (inactive)
8 | COC(=O)[C@@]1(Cc2ccccc2)[C@H]2c3cc(C(=O)N4CCCC4)n(Cc4ccc(S(C)(=O)=O)cc4)c3C[C@H]2CN1C(=O)c1ccccc1 | 1.27 | 1.27 | 2.05 | 1 | 1.03 | -0.771 | 0.687 | -0.07 | 1.08 | 1.3 (inactive)
9 | C=CCNC(=O)[C@H]1[C@@H]2C(=O)O[C@@H](c3ccccc3)[C@@H](c3ccccc3)N2[C@@H](c2ccccc2OCCO)[C@]12C(=O)Nc1ccc(C#CCCO)cc12 | 1.12 | -0.231 | 0.191 | -0.205 | 0.0804 | 2.05 | 0.582 | -0.376 | -0.0387 | -0.412 (inactive)
10 | C=CC[C@@]1(C(=O)NCCN2CCOCC2)N=C(c2ccc(OCCCO)cc2)O[C@@H]1c1ccccc1N=[N+]=[N-] | 0.373 | 0.126 | 0.503 | 0.161 | 1.36 | 0.399 | 0.404 | 0.113 | 1.18 | -5.94 (inactive)
11 | CC(C)c1ccc(NN2C(C(O)c3ccc(B(O)O)cc3)C=CC3C(=O)N(c4ccccc4)C(=O)C32)cc1 (stereo not given) | 1.24 | 1.2 | 0.581 | 0.952 | 1.32 | -0.159 | -0.641 | 0.481 | 0.783 | -6.16 (inactive)
12 | COC(=O)[C@@]1(Cc2ccc(F)cc2)[C@H]2c3cc(C(=O)N4CCCC4)n(Cc4ccc(S(C)(=O)=O)cc4)c3C[C@H]2CN1C(=O)c1ccccc1 | 1.9 | 1.24 | 0.566 | 0.773 | 0.751 | 0.264 | 0.427 | -0.0071 | 0.616 | 1.18 (inactive)
13 | CCOC(=O)[C@H]1C/C=C/C[C@H](C(=O)OCC)C(=O)O[C@H]2[C@@H](OC)O[C@H](CO)[C@@H](OC(=O)c3c(OC)cccc3OC)[C@@H]2OC1=O | 0.0181 | 1.12 | 0.523 | 0.661 | 0.706 | 0.418 | -0.927 | 0.639 | 0.0697 | -0.335 (inactive)
14 | O=C1N[C@@H](Cc2ccccc2)C(=O)N2[C@@H]1C[C@@H](C(=O)O)[C@H]2c1cccc(OCCO)c1 | 3.3 | 1.03 | 0.27 | 0.56 | 1.38 | 1.43 | 0.849 | 1.49 | 0.552 | -1.91 (inactive)
